Experimental data published in PubChem BioAssay AID1159580 (chemical genetic matrix, 2015).
Hit rate of the full screen: of about 5,500 compounds, about 2,000 (36%) were called active. Inconclusive results (about 18%) are left out. Cut-off read from the data, not from the text of the source: active = normalized growth mostly below about 0.91 (no sharp cut-off); inconclusive = no clear call, values can overlap the other calls; inactive = mostly above about 0.92. The list shows a part of the results.

Assay: chemical genetic growth profiling, strain panel (AID 1159580);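 note: tested at 20 µM; growth read once vehicle control cultures reached saturation at 30 °C; 1 = growth at the plate median or of vehicle wells; lower values mean less growth of the strain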
Conditions: growth OD

Measured: normalized growth

C=CC1=C(C(=O)O)N2C(=O)[C@@H](NC(=O)/C(=N/O)c3csc(N)n3)[C@H]2SC1
inactive: S. cerevisiae deletion strains, locus YJR066W, strain TOR1, stronger effect = lower value 0.95 | S. cerevisiae deletion strains, locus YJR075W, strain HOC1, stronger effect = lower value 1.01 | S. cerevisiae deletion strains, locus YKL009W, strain mrt4, stronger effect = lower value 0.995 | S. cerevisiae deletion strains, locus YKL068W, stronger effect = lower value 1 | S. cerevisiae deletion strains, locus YKL085W, strain MDH1 (second series), stronger effect = lower value 0.989 | S. cerevisiae deletion strains, locus YKL085W, strain MDH1, stronger effect = lower value 0.989 | S. cerevisiae deletion strains, locus YKL160W, strain elf1, stronger effect = lower value 1.02 | S. cerevisiae deletion strains, locus YKL190W, strain CNB1, stronger effect = lower value 1.02 | S. cerevisiae deletion strains, locus YKR001C, strain vps1, stronger effect = lower value 0.979 | S. cerevisiae deletion strains, locus YKR026C, strain gcn3, stronger effect = lower value 1.03 | S. cerevisiae deletion strains, locus YKR091W, strain srl3, stronger effect = lower value 1.02 | S. cerevisiae deletion strains, locus YLL001W, strain dnm1, stronger effect = lower value 1.02 | S. cerevisiae deletion strains, locus YLL026W, stronger effect = lower value 1.03 | S. cerevisiae deletion strains, locus YLL041C, strain sdh2, stronger effect = lower value 1.02 | S. cerevisiae deletion strains, locus YLR027C, strain aat2, stronger effect = lower value 1.02 | S. cerevisiae deletion strains, locus YLR039C, strain RIC1, stronger effect = lower value 1.04 | S. cerevisiae deletion strains, locus YLR058C, strain SHM2, stronger effect = lower value 0.996 | S. cerevisiae deletion strains, locus YLR102C, strain apc9, stronger effect = lower value 0.997 | S. cerevisiae deletion strains, locus YLR113W, strain HOG1, stronger effect = lower value 1.02 | S. cerevisiae deletion strains, locus YLR221C, strain rsa3, stronger effect = lower value 1.04 | S. cerevisiae deletion strains, locus YLR258W, strain gsy2, stronger effect = lower value 1.02 | S. cerevisiae deletion strains, locus YLR262C, strain YPT6 (second series), stronger effect = lower value 1.04 | S. cerevisiae deletion strains, locus YLR262C, strain YPT6, stronger effect = lower value 1.02 | S. cerevisiae deletion strains, locus YLR268W, strain sec22, stronger effect = lower value 1 | S. cerevisiae deletion strains, locus YLR320W, strain mms22, stronger effect = lower value 1.02 | S. cerevisiae deletion strains, locus YLR330W, strain CHS5, stronger effect = lower value 0.992 | S. cerevisiae deletion strains, locus YLR342W, strain FKS1 (second series), stronger effect = lower value 1.02 | S. cerevisiae deletion strains, locus YLR342W, strain FKS1, stronger effect = lower value 1.03 | S. cerevisiae deletion strains, locus YLR357W, strain rsc2, stronger effect = lower value 1.02 | S. cerevisiae deletion strains, locus YLR370C, strain arc18, stronger effect = lower value 1.02 | S. cerevisiae deletion strains, locus YLR371W, strain rom2, stronger effect = lower value 0.994 | S. cerevisiae deletion strains, locus YLR384C, strain iki3, stronger effect = lower value 1.02 | S. cerevisiae deletion strains, locus YLR418C, strain cdc73, stronger effect = lower value 0.998 | S. cerevisiae deletion strains, locus YML016C, strain PPZ1, stronger effect = lower value 0.987 | S. cerevisiae deletion strains, locus YML032C, strain rad52, stronger effect = lower value 1 | S. cerevisiae deletion strains, locus YML120C, strain ndi1, stronger effect = lower value 1.02 | S. cerevisiae deletion strains, locus YML124C, strain tub3, stronger effect = lower value 0.993 | S. cerevisiae deletion strains, locus YMR058W, strain fet3, stronger effect = lower value 1.01 | S. cerevisiae deletion strains, locus YMR078C, strain ctf18, stronger effect = lower value 0.989 | S. cerevisiae deletion strains, locus YMR125W, strain sto1, stronger effect = lower value 1.03 | S. cerevisiae deletion strains, locus YMR129W, stronger effect = lower value 1.01 | S. cerevisiae deletion strains, locus YMR205C, strain PFK2, stronger effect = lower value 1.03 | S. cerevisiae deletion strains, locus YMR223W, strain ubp8, stronger effect = lower value 0.994 | S. cerevisiae deletion strains, locus YMR231W, strain pep5, stronger effect = lower value 1.02 | S. cerevisiae deletion strains, locus YMR263W, strain SAP30, stronger effect = lower value 1.04 | S. cerevisiae deletion strains, locus YMR307W, strain GAS1, stronger effect = lower value 1.05 | S. cerevisiae deletion strains, locus YNL067W, strain RPL9B, stronger effect = lower value 1.08 | S. cerevisiae deletion strains, locus YNL071W, strain lat1, stronger effect = lower value 1.02 | S. cerevisiae deletion strains, locus YNL128W, strain TEP1, stronger effect = lower value 1.02 | S. cerevisiae deletion strains, locus YNL153C, strain GIM3, stronger effect = lower value 1 | S. cerevisiae deletion strains, locus YNL183C, strain NPR1, stronger effect = lower value 0.956 | S. cerevisiae deletion strains, locus YNL209W, strain ssb2, stronger effect = lower value 1.01 | S. cerevisiae deletion strains, locus YNL233W, strain BNI4, stronger effect = lower value 1 | S. cerevisiae deletion strains, locus YNL248C, strain rpa49, stronger effect = lower value 1.04 | S. cerevisiae deletion strains, locus YNL250W, strain rad50, stronger effect = lower value 0.99 | S. cerevisiae deletion strains, locus YNL271C, strain bni1, stronger effect = lower value 0.99 | S. cerevisiae deletion strains, locus YNL298W, strain CLA4, stronger effect = lower value 0.982 | S. cerevisiae deletion strains, locus YNL307C, strain MCK1, stronger effect = lower value 1.01 | S. cerevisiae deletion strains, locus YNL322C, strain KRE1 (second series), stronger effect = lower value 1.04 | S. cerevisiae deletion strains, locus YNL322C, strain KRE1, stronger effect = lower value 1 | S. cerevisiae deletion strains, locus YNR049C, strain mso1, stronger effect = lower value 1.02 | S. cerevisiae deletion strains, locus YNR052C, strain pop2, stronger effect = lower value 1 | S. cerevisiae deletion strains, locus YOL006C, strain TOP1, stronger effect = lower value 0.995 | S. cerevisiae deletion strains, locus YOL012C, strain htz1 1.75 | S. cerevisiae deletion strains, locus YOR001W, strain rrp6, stronger effect = lower value 1.03 | S. cerevisiae deletion strains, locus YOR061W, strain CKA2, stronger effect = lower value 0.994 | S. cerevisiae deletion strains, locus YOR069W, strain VPS5, stronger effect = lower value 0.998 | S. cerevisiae deletion strains, locus YOR070C, strain gyp1, stronger effect = lower value 1.01 | S. cerevisiae deletion strains, locus YOR080W, strain dia2, stronger effect = lower value 1.04 | S. cerevisiae deletion strains, locus YOR083W, strain WHI5, stronger effect = lower value 1.02 | S. cerevisiae deletion strains, locus YOR106W, strain vam3, stronger effect = lower value 1.03 | S. cerevisiae deletion strains, locus YOR136W, strain idh2, stronger effect = lower value 0.988 | S. cerevisiae deletion strains, locus YOR144C, strain elg1, stronger effect = lower value 0.979 | S. cerevisiae deletion strains, locus YOR184W, strain ser1, stronger effect = lower value 0.993 | S. cerevisiae deletion strains, locus YOR231W, strain MKK1, stronger effect = lower value 0.978 | S. cerevisiae deletion strains, locus YOR265W, strain rbl2, stronger effect = lower value 1.02 | S. cerevisiae deletion strains, locus YOR270C, strain vph1, stronger effect = lower value 1.03 | S. cerevisiae deletion strains, locus YOR290C, strain snf2, stronger effect = lower value 1.01 | S. cerevisiae deletion strains, locus YOR316C, strain cot1, stronger effect = lower value 0.994 | S. cerevisiae deletion strains, locus YPL051W, strain arl3, stronger effect = lower value 1.03 | S. cerevisiae deletion strains, locus YPL055C, strain LGE1, stronger effect = lower value 1.03 | S. cerevisiae deletion strains, locus YPL078C, strain atp4, stronger effect = lower value 1.02 | S. cerevisiae deletion strains, locus YPL106C, strain sse1, stronger effect = lower value 1.04 | S. cerevisiae deletion strains, locus YPL240C, strain hsp82, stronger effect = lower value 1.03 | S. cerevisiae deletion strains, locus YPL241C, strain CIN2, stronger effect = lower value 1.01 | S. cerevisiae deletion strains, locus YPL256C, strain CLN2, stronger effect = lower value 0.957 | S. cerevisiae deletion strains, locus YPR141C, strain kar3, stronger effect = lower value 0.984 | S. cerevisiae deletion strains, locus YPR163C, strain tif3, stronger effect = lower value 0.991 | S. cerevisiae deletion strains, locus YPR167C, strain met16, stronger effect = lower value 0.994 | S. cerevisiae deletion strains, strain wtn01, stronger effect = lower value 0.993 | S. cerevisiae strains, strain wild type, stronger effect = lower value 1.03
